# Source: PubChem (National Center for Advancing Translational Sciences (NCATS))
# Pf Dd2 growth = qHTS Primary assay for Inhibitors of Plasmodium falciparum Dd2 growth in vitro. AID 1347417, 2020. P. falciparum Dd2 growth, SYBR Green, 72 h. Potency, µM (top dose mostly 28.9 µM), usual class: inhibitors. 4.3% of 120,000 active; active = well fitted inhibition curve with a large enough effect; also: nearly all actives have a fitted effect of over 65% in size
#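 Infected erythrocytes (Dd2, 0.3% parasitemia, 2.5% hematocrit final) are added to compound in RPMI-1640/Albumax II medium, grown 72 h at 37C in low oxygen, then lysed with saponin/Triton-X containing SYBR Green and read by fluorescence.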
# Hits are given with their value; . = inactive. Only a selection was taken, and hits are over-represented in it overall.
SMILES,Pf Dd2 growth
CCCN(CCC)CCCNC(=O)C1CCN(S(=O)(=O)CC)CC1,.
Cc1noc(/C=C/c2cccs2)c1S(=O)(=O)N1CCC(C(=O)NCc2ccc(Cl)cc2)CC1,.
CCC(C)C(=O)NC1CCN(c2cnn(CCOC)c(=O)c2)CC1 (stereo not given),.
Cc1noc(C)c1S(=O)(=O)NCC1(COc2ccc(C(F)(F)F)cn2)C[C@@H](O)[C@@H](O)C1 (stereo not given in full),.
Cc1cc(C(=O)N2CCCC(Cc3noc(-c4cnccn4)n3)C2)n[nH]1 (stereo not given),.
CCC(CC)N1CCCC(c2nc(-c3cccnc3)no2)CCNC(=O)CC1 (stereo not given),.
CCOc1ccccc1NC(=O)Cn1c(=O)n(-c2ccc(F)cc2)c(=O)c2c1cc(C)n2C,.
O=C1C(N2CCN(Cc3cccnc3)CC2)CCN1CCc1ccccc1 (stereo not given),.
COc1ccc(NC(=O)c2ccc3c(c2)C(O)CCCCCN3C)cn1 (stereo not given),.
Cn1c(=O)c2c(ncn2Cc2ccc(Cl)cc2)n(C)c1=O,.
O=C1CC(c2ccccc2)N(Cc2ccc(C(F)(F)F)cc2)CCCCCN1 (stereo not given),.
Cc1cccc(N2CCN(S(=O)(=O)c3cc(Br)cc4c3N(C(=O)C3CC3)CC4)CC2C)c1 (stereo not given),11µM
COc1cncc(Nc2cnc3ccc(-c4cccc(CO)c4)nn23)c1,13µM
COc1ccc(-c2cc(C(=O)NC3CCNCC3)c3c(C)nn(-c4ccccc4)c3n2)cc1,11µM
O=C1CC2CCN(Cc3c(F)cccc3Cl)CC2CCN1 (stereo not given),.
CC(=O)NCCCC(=O)N1CCC2(CC1)CN(C(=O)N(C)C)Cc1ccccc1O2,.
Cc1ccc2c(c1)N1C(=O)OC[C@@H]1CCN(Cc1ccccn1)C2,.
CN(Cc1ccccc1)C(=O)[C@H]1O[C@H](CCN2CCOCC2)CC[C@@H]1O,.
Cc1cc(-n2c(C)nc3ccccc3c2=O)ccc1NC(=O)c1cccc([N+](=O)[O-])c1,8.9µM
COc1ccc(NC(=O)c2ccc3c(c2)OCCN(C2CCC2)C3)cn1,11.2µM
CCC(C)NC(=O)C(NC(=O)c1ccc(C)cc1)C1CCN(C(=O)C(C)C)CC1 (stereo not given),.
CC(=O)N1CCOc2cc(S(=O)(=O)Nc3cc(C(F)(F)F)ccc3Cl)c(C)cc21,.
O=C(NCCCc1ccccc1)C1CCN(C(=O)c2ncn3c2COC(c2ccccc2)C3)CC1 (stereo not given),.
Cc1cc(CN(C)C(=O)CC(c2cccc(O)c2)c2ccccc2Cl)n[nH]1 (stereo not given),.
O=C(O)C1(CC2CC2)CCCN(Cc2ncccn2)C1 (stereo not given),.
SMILES,Pf Dd2 growth
Cc1ccc(NC(=O)c2nc(S(C)(=O)=O)ncc2N(Cc2ccco2)Cc2cccs2)c(C)c1,.
COCCN(Cc1ccco1)C(=O)c1cc2c(=O)[nH]c3ccc(C)cc3c2s1,.
CC(=O)N1CCC(NC2(Cc3cc(COc4ccccc4)on3)COC2)CC1,.
COc1ccc(OC)c(NC(=O)Cn2c(-c3ccccc3)nc(C)cc2=O)c1,.
CN(C)CC1(O)CCCN(C(=O)c2ccccc2-c2ncc[nH]2)CC1 (stereo not given),.
Cc1cccc(OCC(=O)N2CCC(c3n[nH]c(=O)n3Cc3ccc(F)cc3)CC2)c1,11.2µM
Cc1ccccc1Cn1cc(-c2ccncc2)cc1C(=O)N1CCN(c2ccccc2)CC1,3.5µM
COc1cc(OC)cc(-c2cc3nc(C)c(CCC(=O)Nc4ccccc4OC)c(C)n3n2)c1,.
CC(C)N[C@@H]1CC[C@@H]1NC(=O)c1ccccc1OC(F)(F)C(F)F,7.94µM
C#CCN(C)Cc1nc(C2(O)CCN(C(=O)c3cccc(F)c3)CC2)cs1,.
CN1CC(=O)N(c2ccccc2F)Cc2c(NCCO)ncnc21,.
CCCn1cc(-c2ccncc2)cc1C(=O)NC(C)c1ccc(OC)cc1 (stereo not given),7.9µM
COCCCNC(=O)C1COC2(CCCCC2)N1C(=O)c1c(OC)cccc1OC (stereo not given),6.3µM
Cc1cc(C)n(CC(=O)N2CC(N(C)Cc3cccnc3)C2)n1,.
CCNC(=O)[C@@H]1C[C@H](N)CN1S(=O)(=O)c1cc(C)cc(C)c1,.
COc1ccc(C(=O)N2CCC3(CC2)OCC(C(=O)N2CCOCC2)N3C(=O)c2ccccc2)cc1 (stereo not given),.
CN1C(=O)C(c2ccccc2)CC12CCN(Cc1ccc(F)cc1F)CC2 (stereo not given),.
CC(C)CC(=O)Nc1c(C(=O)N2CCN(c3ccccc3F)CC2)oc2ccccc12,7.1µM
CCC(C)Cc1nccc(C2(c3ccccc3Cl)CCNCC2)n1 (stereo not given),4.47µM
COCCOC1CCOC2(CCN(C(=O)c3cnccn3)CC2)C1 (stereo not given),.
O=C1NCCCCCCN(C(=O)NCCc2ccccc2)[C@H]2CCCC[C@@H]12,.
O=C(CCC[C@@H]1[C@H]2CCCN3CCC[C@@H](CN1C(=O)C1CCC1)[C@@H]23)NCC1CC1,.
O=C(CC1CCCN(c2cn[nH]c(=O)c2)C1)N1CCCCC1 (stereo not given),.
O=C(Nc1nc(-c2ccccc2)ns1)c1ccc(Cl)cc1,.
Cc1nccn1CCNC(=O)C1CCCCC(=O)N1Cc1ccccc1 (stereo not given),.
SMILES,Pf Dd2 growth
COc1ccc(O)cc1CN1CCC2(CCNCC2)C1,.
Cc1c(Cl)cccc1NC(=O)c1oc2ccc(S(=O)(=O)N3CCC4(CC3)OCCO4)cc2c1C,13µM
Cc1ccc(C)c(NC(=O)c2cc3n(n2)CC(c2ccc(Cl)cc2)OC3)c1 (stereo not given),.
COc1ccc(Br)cc1CNC(=O)c1ccc(-n2c(C)cc3c2CCC(C)C3)cc1 (stereo not given),12.6µM
COCc1nc(-c2ccc(OC3CN(C(=O)c4ccc(OC)nc4)C3)cc2)no1,.
O=C(c1cccs1)N1CCC(Cc2nc(C3CCOCC3)no2)CC1,.
COCC(=O)N1CC[C@H]2CC(=O)N(CCc3cccc(OC)c3OC)CC[C@H]2C1,.
Cc1nn2c(c1-c1cccnc1N1CCOCC1)N(C(=O)C(C)C)CCC2,.
COc1ccc(-c2csc3ncnc(Nc4cccc(F)c4)c23)cc1,.
COc1ccc(-c2nc(C)nc3c2CN(C(=O)c2ccc(C)cc2)CC3)cc1,.
Cc1ccsc1CN(Cc1ccco1)C(=O)c1ccc(Cl)cc1,.
Cc1cccc(OCC2(CNC(=O)C3CCCC3)C[C@@H](O)[C@@H](O)C2)n1 (stereo not given in full),.
Cc1ccccc1C(=O)Nc1nnc(S(=O)(=O)N2c3ccccc3CC2C)s1 (stereo not given),.
Cn1ccnc1CN1C[C@@H]2C[C@H]1C(=O)N(Cc1ccccn1)c1ccccc1O2,.
COC(=O)C1=C(C)NC(=O)NC1c1ccccc1OC (stereo not given),.
O=C(NC[C@H]1O[C@H](Cc2cc(COc3ccccc3)on2)CC[C@@H]1O)c1ccc2c(c1)OCO2,.
COc1ccccc1Cc1nc(-c2nnn3c2COC(c2ccc(C)cc2)C3)no1 (stereo not given),7.9µM
CCn1cc(-c2ccncc2)cc1C(=O)NCc1cccc(F)c1,.
COc1ccc(NC2=C(c3ccc(C(F)(F)F)cc3)C(=O)c3ccccc32)cc1,0.45µM
CC(C)NC(=O)Nc1ccc2c(c1)N(C)C(=O)c1ccccc1S2,.
COc1ccc(Cn2c(C(=O)O)c(CNCCc3ccco3)c3ccc(C)cc32)cc1,.
COc1cccc(C(=O)Nc2c(C(=O)Nc3ccc(F)cc3)oc3ccccc23)c1OC,.
